From PubChem BioAssay
Calls of active or inactive are those of the source.

Legend:
[1] = test system: PRMT1 (protein arginine N-methyltransferase 1); assay: small molecules binding arginine methyltransferase PRMT1 – biochemical, small-molecule microarray, 635 nm fluorescence, primary screen (AID 1088); conditions: higher = more signal;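 also: binding of Prmt1 protein to compounds spotted on small-molecule microarray slides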
[2] = growth effects on S. cerevisiae YJM789 – YJM789 clinical isolate, OD600, 24 h, basal, primary screen (AID 1089); conditions: higher = more signal, called active from +8 up or from −8 down;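 also: growth of clinical yeast isolate S. cerevisiae YJM 789 seeded 1000 cells per well; test concentration not given here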
[3] = S. pombe growth modifiers, basal conditions – strain 972, OD600, 24 h, no modulator, primary screen (AID 1090);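 also: basal condition with compound alone and no growth modifier present; test concentration not given here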; conditions: S. pombe 972 growth, higher = more signal, called active from +8 up or from −8 down
[4] = budding yeast growth modifiers under rapamycin – strain BY4716, OD600, 96 h, primary screen (AID 1091); also: test concentration not given here; conditions: S. cerevisiae BY4716 + rapamycin, higher = more signal, called active from +8 up or from −8 down
[5] = molecular target: Torsin-1A-interacting protein 2 (Homo sapiens) (UniProt Q8NFQ8); assay: small molecules binding lysate-expressed LULL1 – cell lysate, human LULL1 lysate, 635/667 nm fluorescence, primary screen (AID 1092); conditions: small-molecule microarray, hLULL1 lysate binding, 635 nm fluorescence; higher = more signal;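 also: probe is lysate of COS7 cells overexpressing human LULL1; score merges per-feature 667 nm fluorescence with signal-to-noise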
Chain of Torsin-1A-interacting protein 2 (Homo sapiens) (Q8NFQ8 whole entry, looked up): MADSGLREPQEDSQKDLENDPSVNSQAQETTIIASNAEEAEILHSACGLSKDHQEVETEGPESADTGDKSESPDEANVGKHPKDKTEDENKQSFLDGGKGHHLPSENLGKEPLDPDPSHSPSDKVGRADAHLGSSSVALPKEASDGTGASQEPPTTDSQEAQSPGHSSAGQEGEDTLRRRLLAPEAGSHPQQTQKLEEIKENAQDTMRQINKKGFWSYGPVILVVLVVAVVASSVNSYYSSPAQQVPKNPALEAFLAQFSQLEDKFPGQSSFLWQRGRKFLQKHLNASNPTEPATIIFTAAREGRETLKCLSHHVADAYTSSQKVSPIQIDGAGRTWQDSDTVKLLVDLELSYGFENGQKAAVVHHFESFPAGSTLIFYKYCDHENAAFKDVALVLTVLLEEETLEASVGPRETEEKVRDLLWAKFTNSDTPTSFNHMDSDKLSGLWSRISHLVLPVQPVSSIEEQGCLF

[6] = optical density change of DRC41 E. coli – strain DRC41, OD650, 24 h, E. coli filamentation project, primary screen (AID 1093);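 also: MC1000 strain lacking acrAB efflux and sulA so SOS filamentation is blocked; test concentration not given here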; conditions: E. coli DRC41 growth, higher = more signal, called active from +8 up or from −8 down
[7] = probe aLefty2 binding to arrayed compounds – biochemical, biotinylated probe, 635/667 nm fluorescence, primary screen (AID 1094); conditions: small-molecule microarray, higher = more signal;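 also: score merges spot fluorescence near 667 nm with spot signal-to-noise ratio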
[8] = test system: Noggin (protein binding on small-molecule microarray); assay: small molecules binding Noggin protein – biochemical, 635/667 nm fluorescence, primary screen (AID 1095); conditions: 635 nm fluorescence, higher = more signal;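 also: score merges 667 nm feature fluorescence with signal to noise over triplicate slides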
[9] = molecular target: Neurogenic locus notch homolog protein 3 (Homo sapiens) (UniProt Q9UM47); assay: small molecules binding NOTCH3 protein – biochemical, 635/667 nm fluorescence, primary screen (AID 1096); conditions: small-molecule microarray, 635 nm fluorescence, higher = more signal
Chain of Neurogenic locus notch homolog protein 3 (Homo sapiens) (Q9UM47 whole entry, looked up): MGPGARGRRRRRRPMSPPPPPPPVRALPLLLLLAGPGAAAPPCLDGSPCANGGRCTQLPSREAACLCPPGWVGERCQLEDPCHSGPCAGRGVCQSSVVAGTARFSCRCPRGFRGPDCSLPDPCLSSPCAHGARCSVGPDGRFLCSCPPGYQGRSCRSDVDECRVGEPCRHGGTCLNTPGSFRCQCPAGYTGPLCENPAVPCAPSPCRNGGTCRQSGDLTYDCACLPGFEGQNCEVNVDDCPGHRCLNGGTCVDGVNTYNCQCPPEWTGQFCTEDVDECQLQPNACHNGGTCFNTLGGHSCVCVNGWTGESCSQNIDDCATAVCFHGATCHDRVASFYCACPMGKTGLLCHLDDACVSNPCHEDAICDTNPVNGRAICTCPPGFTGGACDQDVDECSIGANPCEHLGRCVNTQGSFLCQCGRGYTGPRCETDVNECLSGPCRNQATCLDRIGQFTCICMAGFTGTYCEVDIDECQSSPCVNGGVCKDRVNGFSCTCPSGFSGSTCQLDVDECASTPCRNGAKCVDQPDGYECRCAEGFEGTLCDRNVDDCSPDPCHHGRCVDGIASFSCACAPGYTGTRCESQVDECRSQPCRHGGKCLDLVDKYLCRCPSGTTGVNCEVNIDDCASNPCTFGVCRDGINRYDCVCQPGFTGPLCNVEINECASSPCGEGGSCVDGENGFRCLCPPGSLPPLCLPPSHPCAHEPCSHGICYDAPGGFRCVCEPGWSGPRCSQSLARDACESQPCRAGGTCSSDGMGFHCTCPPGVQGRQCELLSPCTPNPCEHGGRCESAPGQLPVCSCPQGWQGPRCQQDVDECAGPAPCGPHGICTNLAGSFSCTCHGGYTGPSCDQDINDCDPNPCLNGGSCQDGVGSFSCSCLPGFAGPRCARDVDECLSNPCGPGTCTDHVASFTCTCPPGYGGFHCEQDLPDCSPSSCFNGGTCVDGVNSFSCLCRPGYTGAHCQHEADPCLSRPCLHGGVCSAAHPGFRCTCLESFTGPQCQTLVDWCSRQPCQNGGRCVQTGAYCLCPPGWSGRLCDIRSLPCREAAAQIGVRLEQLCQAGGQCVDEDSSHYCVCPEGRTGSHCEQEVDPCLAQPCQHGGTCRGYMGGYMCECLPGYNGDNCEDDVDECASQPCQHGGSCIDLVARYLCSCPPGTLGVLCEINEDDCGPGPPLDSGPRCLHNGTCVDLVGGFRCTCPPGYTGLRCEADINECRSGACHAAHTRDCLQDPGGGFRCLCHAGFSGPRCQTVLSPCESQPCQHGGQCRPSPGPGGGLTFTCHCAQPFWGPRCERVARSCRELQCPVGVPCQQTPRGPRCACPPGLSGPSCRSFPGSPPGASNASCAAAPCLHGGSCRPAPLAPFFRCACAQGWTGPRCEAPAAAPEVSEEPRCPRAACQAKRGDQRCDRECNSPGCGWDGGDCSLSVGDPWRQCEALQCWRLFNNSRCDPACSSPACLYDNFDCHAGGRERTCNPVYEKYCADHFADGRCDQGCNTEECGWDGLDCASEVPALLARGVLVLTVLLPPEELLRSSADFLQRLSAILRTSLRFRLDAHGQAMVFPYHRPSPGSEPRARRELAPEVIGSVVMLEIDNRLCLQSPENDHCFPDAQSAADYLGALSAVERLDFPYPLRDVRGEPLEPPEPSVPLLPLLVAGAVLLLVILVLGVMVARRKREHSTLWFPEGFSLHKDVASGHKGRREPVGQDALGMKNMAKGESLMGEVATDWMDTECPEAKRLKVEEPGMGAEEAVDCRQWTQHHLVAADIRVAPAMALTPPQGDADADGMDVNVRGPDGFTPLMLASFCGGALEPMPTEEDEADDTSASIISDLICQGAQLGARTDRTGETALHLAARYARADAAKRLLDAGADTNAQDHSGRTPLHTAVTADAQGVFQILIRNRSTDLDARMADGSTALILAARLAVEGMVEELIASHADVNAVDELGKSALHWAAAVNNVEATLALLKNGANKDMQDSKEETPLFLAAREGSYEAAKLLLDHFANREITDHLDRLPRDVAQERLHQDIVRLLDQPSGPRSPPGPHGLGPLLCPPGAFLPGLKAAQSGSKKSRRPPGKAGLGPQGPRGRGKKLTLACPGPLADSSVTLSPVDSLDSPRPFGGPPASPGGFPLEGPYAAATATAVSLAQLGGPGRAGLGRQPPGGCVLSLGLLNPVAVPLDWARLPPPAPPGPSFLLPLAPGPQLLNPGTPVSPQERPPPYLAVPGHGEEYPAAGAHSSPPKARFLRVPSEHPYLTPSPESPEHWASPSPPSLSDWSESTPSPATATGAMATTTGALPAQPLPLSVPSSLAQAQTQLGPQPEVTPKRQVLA

[10] = probe aEGFR binding to arrayed compounds – biochemical, biotinylated probe, 635/667 nm fluorescence, primary screen (AID 1097); conditions: small-molecule microarray, higher = more signal;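 also: probe is a biotinylated anti-EGFR antibody binding compounds printed on slides; score combines fluorescence near 667 nm and signal to noise of each spot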
[11] = test system: Plasmodium falciparum Sir2 (PF13_0152, Sir2A); assay: Plasmodium falciparum Sir2A binding compounds – biochemical, small-molecule microarray, 635 nm fluorescence, primary screen (AID 1098); conditions: fluorescence 635 nm, higher = more signal;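 also: score merges spot fluorescence intensity with its signal-to-noise ratio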
[12] = probe aDKK1 binding to arrayed compounds – biochemical, biotinylated probe, 635/667 nm fluorescence, primary screen (AID 1099); conditions: small-molecule microarray, higher = more signal;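 also: score merges 667nm spot fluorescence with signal to noise across triplicate slides; reference of the scale not given here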
[13] = probe aCHRDL2 binding to arrayed compounds – biochemical, biotinylated probe, 635/667 nm fluorescence, primary screen (AID 1100); conditions: small-molecule microarray, higher = more signal
[14] = change in splice reporter luminescence, either direction, cell-based, HEK293, spliceosome inhibition project, primary screen (AID 1101); conditions: HEK293 splicing luciferase reporter, 24 h, higher = more signal, called active from +8 up or from −8 down;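 also: HEK293 cells carrying a splicing-competent luciferase reporter gene; test concentration not given here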
[15] = molecular target: Fibroblast growth factor 10 (Homo sapiens) (UniProt O15520); assay: compounds binding fibroblast growth factor 10 – biochemical, small-molecule microarray, 635 nm fluorescence, primary screen (AID 1102); conditions: FGF10 binding, fluorescence 635 nm, higher = more signal
Chain of Fibroblast growth factor 10 (Homo sapiens) (O15520 whole entry, looked up): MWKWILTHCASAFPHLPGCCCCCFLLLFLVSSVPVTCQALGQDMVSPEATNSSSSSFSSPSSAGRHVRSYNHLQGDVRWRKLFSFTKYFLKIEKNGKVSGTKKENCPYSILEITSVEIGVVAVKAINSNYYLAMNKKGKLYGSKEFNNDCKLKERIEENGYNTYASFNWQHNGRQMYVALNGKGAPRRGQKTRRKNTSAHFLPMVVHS

[16] = test system: glycogen synthase kinase-3 (GSK3A per assay name; protocol says GSK3B); assay: compounds binding glycogen synthase kinase-3 – biochemical, small-molecule microarray, 635 nm fluorescence, GSK3A, primary screen (AID 1103); conditions: fluorescence 635 nm, higher = more signal; also: the record names both GSK3A and GSK3B
[17] = molecular target: Epidermal growth factor receptor (Homo sapiens) (UniProt P00533); assay: compounds binding epidermal growth factor receptor – biochemical, small-molecule microarray, 635 nm fluorescence, primary screen (AID 1104); conditions: EGFR binding, higher = more signal;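 also: score merges 667 nm emission intensity with spot signal to noise over triplicate slides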
Chain of Epidermal growth factor receptor (Homo sapiens) (P00533 whole entry, looked up): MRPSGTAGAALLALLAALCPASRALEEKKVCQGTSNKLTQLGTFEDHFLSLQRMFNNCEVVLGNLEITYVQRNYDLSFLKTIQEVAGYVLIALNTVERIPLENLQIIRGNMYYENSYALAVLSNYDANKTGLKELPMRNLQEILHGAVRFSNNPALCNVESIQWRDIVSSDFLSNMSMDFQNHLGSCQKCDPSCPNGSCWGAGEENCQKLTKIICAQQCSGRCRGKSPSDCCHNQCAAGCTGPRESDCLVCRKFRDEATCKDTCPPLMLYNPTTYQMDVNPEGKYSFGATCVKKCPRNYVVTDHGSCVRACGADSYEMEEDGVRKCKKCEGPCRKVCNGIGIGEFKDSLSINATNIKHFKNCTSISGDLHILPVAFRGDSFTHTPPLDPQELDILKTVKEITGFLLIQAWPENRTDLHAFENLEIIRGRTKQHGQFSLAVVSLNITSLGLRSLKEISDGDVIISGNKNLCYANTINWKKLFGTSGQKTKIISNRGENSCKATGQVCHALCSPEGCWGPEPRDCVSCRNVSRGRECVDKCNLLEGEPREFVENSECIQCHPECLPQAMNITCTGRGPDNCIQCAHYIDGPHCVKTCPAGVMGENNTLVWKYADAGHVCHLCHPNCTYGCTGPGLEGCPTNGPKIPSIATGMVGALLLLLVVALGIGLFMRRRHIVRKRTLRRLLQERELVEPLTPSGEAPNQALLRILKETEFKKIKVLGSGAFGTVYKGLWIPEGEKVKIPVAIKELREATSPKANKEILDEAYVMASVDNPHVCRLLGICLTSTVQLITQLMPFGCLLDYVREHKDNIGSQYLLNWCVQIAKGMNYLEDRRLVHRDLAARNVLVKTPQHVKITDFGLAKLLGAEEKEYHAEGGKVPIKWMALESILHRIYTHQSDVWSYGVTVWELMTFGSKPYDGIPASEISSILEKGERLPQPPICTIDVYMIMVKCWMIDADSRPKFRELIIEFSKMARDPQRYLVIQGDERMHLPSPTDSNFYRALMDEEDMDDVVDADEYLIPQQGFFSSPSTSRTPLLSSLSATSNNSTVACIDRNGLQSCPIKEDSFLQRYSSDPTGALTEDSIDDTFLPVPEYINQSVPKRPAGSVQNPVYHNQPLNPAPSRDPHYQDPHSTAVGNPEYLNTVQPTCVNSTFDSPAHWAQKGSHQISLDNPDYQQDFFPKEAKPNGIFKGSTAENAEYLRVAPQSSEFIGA

[18] = molecular target: Follistatin-related protein 3 (Homo sapiens) (UniProt O95633); assay: compounds binding follistatin-related protein 3 – biochemical, small-molecule microarray, 635 nm fluorescence, primary screen (AID 1105); conditions: FSTL3 binding, higher = more signal;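 also: score merges emission near 667 nm and signal to noise per printed spot across three slides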
Chain of Follistatin-related protein 3 (Homo sapiens) (O95633 whole entry, looked up): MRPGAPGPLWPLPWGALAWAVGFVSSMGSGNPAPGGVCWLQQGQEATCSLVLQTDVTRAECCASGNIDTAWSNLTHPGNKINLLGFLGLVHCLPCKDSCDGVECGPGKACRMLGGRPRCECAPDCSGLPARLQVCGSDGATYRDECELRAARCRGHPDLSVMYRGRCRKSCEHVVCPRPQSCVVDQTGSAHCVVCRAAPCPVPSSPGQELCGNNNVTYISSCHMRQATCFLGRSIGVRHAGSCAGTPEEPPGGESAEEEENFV

[19] = molecular target: Dickkopf-related protein 1 (Homo sapiens) (UniProt O94907); assay: small molecules binding DKK1 protein – biochemical, small-molecule microarray, 635 nm fluorescence scan, primary screen (AID 1106); conditions: higher = more signal;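 also: score merges emission near 667 nm with signal to noise over three replicate slides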
Chain of Dickkopf-related protein 1 (Homo sapiens) (O94907 whole entry, looked up): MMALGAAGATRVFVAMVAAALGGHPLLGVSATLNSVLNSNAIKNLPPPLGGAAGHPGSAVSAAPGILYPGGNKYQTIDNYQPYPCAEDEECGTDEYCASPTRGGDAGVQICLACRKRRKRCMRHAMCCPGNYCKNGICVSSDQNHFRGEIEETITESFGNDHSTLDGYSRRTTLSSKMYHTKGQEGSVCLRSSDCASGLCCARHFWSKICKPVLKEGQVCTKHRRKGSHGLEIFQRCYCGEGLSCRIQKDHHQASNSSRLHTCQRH

[20] = test system: Inhibin beta A chain (activin A); assay: small molecules binding activin A – biochemical, small-molecule microarray, 635 nm fluorescence scan, primary screen (AID 1107); conditions: INHBA, higher = more signal;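 also: mouse activin A protein probed at 4.33 µg/mL on printed slides; score merges bound-protein fluorescence near 667 nm with spot signal-to-noise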

| SMILES | composite z-score [1] | z-score [2] | z-score [3] | z-score [4] | composite z-score [5] | z-score [6] | composite z-score [7] | composite z-score [8] | composite z-score [9] | composite z-score [10] | composite z-score [11] | composite z-score [12] | composite z-score [13] | z-score [14] | composite z-score [15] | composite z-score [16] | composite z-score [17] | composite z-score [18] | composite z-score [19] | composite z-score [20] |
| --- | --- | --- | --- | --- | --- | --- | --- | --- | --- | --- | --- | --- | --- | --- | --- | --- | --- | --- | --- | --- |
| [N-]=[N+]=Nc1ccccc1C[C@]1(C(=O)NCc2ccccc2)COC(c2ccc(OCCCO)cc2)=N1 | 1.32 | 1.04 (inactive) | 0.184 (inactive) | 32.1 (active) | 3.33 | 1.04 (inactive) | 0.0573 | 0.544 | 1.08 | -0.0669 | 1.26 | 0.187 | 0.869 | 0.439 (inactive) | 1.16 | 1.23 | -0.404 | 1.01 | -0.537 | 0.386 |
| COc1ccc(C(=O)Nc2cccc(CN3C(=O)[C@@]4(O[C@@H](CC(=O)N(CCO)Cc5ccccc5)[C@H]([Si](C)(C)c5ccc(OC)cc5)[C@H]4C)c4ccccc43)c2)cc1 | 0.931 | -1.42 (inactive) | -0.9 (inactive) | 2.85 (inactive) | 1.94 | 0.904 (inactive) | -0.175 | 0.8 | 0.487 | -0.201 | 1.4 | -0.566 | -0.0709 | -2.23 (inactive) | -0.0511 | 0.196 | 0.0627 | 0.823 | 0.26 | 0.636 |
| COc1ccc([Si](C)(C)[C@H]2[C@H](CCO)O[C@@]3(C(=O)N(Cc4ccccc4)c4ccc(N5C(=O)c6ccccc6Oc6ccccc65)cc43)[C@@H]2C)cc1 | 1.12 | -0.234 (inactive) | 0.723 (inactive) | 4.27 (inactive) | 1.94 | 1.25 (inactive) | -0.114 | -0.355 | 0.427 | -0.174 | 0.365 | -0.167 | -0.123 | -0.916 (inactive) | 0.0351 | -0.512 | -0.124 | -0.734 | 0.0449 | 0.201 |
| [N-]=[N+]=Nc1ccccc1C[C@]1(C(=O)O)N=C(c2ccc(OCCCO)cc2)O[C@H]1c1ccccc1 | 1.34 | 3.9 (inactive) | 0.888 (inactive) | 0.712 (inactive) | 3.11 | 0.464 (inactive) | 0.0116 | -0.0597 | 0.703 | -0.0828 | 1.71 | 0.336 | 0.724 | -0.918 (inactive) | 0.143 | 0.0096 | -0.839 | 0.195 | -0.689 | 0.86 |
| O=C1O[C@H](c2ccccc2)[C@H](c2ccccc2)N2[C@H]1[C@@H](C(=O)N1CCCCCCC1)[C@]1(C(=O)Nc3ccc(C#CC4(O)CCCCCC4)cc31)[C@H]2c1ccc(O)cc1 | 1.54 | 0.666 (inactive) | 0.73 (inactive) | 1.19 (inactive) | 3.97 | 0.408 (inactive) | 1.65 | 1.78 | 1.06 | 1.35 | 1.5 | 2.93 | 1.59 | 0.69 (inactive) | 1.19 | 1.34 | 1.72 | 1.58 | 1.75 | 1.79 |
| Cc1ccc([C@H]2C(C(=O)O)=C[C@@H](C(C)(C)C)N2S(=O)(=O)c2ccc(C)cc2)cc1 | 1.39 | -0.225 (inactive) | 0.289 (inactive) | 0.118 (inactive) | 3.25 | -1.01 (inactive) | 0.118 | 0.101 | 1.04 | 0.155 | 1.03 | 1.05 | 1.06 | 0.0856 (inactive) | 1.1 | 1.31 | 0.0496 | 1.17 | -0.591 | 0.265 |
| C=C(COC)C(=O)CC[C@H](OC(C)=O)c1ccc(OCCO)cc1 | 1.44 | 0.389 (inactive) | -2.5 (inactive) | -1.06 (inactive) | -0.451 | 1.39 (inactive) | -0.211 | 1.93 | 0.711 | -0.0387 | 0.761 | -0.0747 | -0.0486 | -1.5 (inactive) | 1.35 | -0.143 | -0.0056 | 0.576 | 0.722 | 0.136 |
| CCCCC=C[C@@H](NC(=O)c1ccccc1)c1ccccc1 | 1.04 | 0.409 (inactive) | 0.336 (inactive) | 0.889 (inactive) | 3.51 | -1.37 (inactive) | -0.0261 | -0.328 | 1.09 | 0.0488 | 0.322 | 0.357 | 0.732 | -0.696 (inactive) | 0.659 | 1.22 | -0.056 | 0.79 | 0.0017 | 1.01 |
| COCCCNC(=O)[C@@]1(Sc2ccc(C)cc2)CC(=O)N(C(C)C)[C@@H]1c1ccc(CO)cc1I | 1.31 | -0.436 (inactive) | -2.98 (inactive) | 0.445 (inactive) | 2.53 | -2.04 (inactive) | -0.0225 | -0.926 | -0.365 | -0.21 | 1.03 | -0.0358 | 0.836 | -2.25 (inactive) | -0.0668 | -0.0859 | -0.839 | -0.665 | -1.12 | 0.978 |
| C=CCC(OC(C)=O)[C@@H]1[C@@H](N(Cc2ccc(-c3cccc(C(F)(F)F)c3)o2)C(=O)c2cccc3ccccc23)c2cc(OCCCO)ccc2N1C(=O)Cc1ccc(OC)cc1 (stereo not given in full) | 0.224 | 0.504 (inactive) | -0.117 (inactive) | -0.296 (inactive) | 0.648 | 0.776 (inactive) | 0.0054 | 0.266 | 0.263 | -0.133 | 0.727 | -0.291 | 0.107 | -0.57 (inactive) | 0.0525 | -1.13 | -0.198 | 0.495 | -0.141 | 1.08 |
